30 molecules from PubChem BioAssay (EPA / NIEHS) can be followed below.

Molecules are shown by their SMILES. Activity calls are given as the source filed them. Rule for the calls: active = hit-call score of the fitted dose curve at least 0.9, where 1 is the maximum; inactive = score below 0.9.

Sequence of Signal transducer and activator of transcription 3 (Homo sapiens) (P40763 whole entry, looked up): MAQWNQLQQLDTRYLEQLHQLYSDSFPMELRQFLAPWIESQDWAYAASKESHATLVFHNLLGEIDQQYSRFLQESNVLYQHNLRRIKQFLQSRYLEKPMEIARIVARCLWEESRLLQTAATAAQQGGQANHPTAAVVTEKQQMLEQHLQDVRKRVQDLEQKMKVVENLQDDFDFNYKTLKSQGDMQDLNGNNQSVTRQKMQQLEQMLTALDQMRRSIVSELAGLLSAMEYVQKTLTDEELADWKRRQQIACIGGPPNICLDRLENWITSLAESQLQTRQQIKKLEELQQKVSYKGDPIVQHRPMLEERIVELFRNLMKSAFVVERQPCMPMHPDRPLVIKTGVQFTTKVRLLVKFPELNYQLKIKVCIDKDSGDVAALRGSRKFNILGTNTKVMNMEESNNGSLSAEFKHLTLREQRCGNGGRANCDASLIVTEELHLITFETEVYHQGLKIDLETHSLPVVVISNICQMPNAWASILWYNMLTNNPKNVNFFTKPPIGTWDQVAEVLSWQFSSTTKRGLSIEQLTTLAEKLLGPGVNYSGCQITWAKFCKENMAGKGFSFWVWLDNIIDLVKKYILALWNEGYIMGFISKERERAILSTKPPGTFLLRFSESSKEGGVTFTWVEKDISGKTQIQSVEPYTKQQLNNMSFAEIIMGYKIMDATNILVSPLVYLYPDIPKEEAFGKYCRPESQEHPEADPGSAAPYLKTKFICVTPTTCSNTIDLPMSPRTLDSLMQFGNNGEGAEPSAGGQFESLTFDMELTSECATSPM

Read-out in one test: Signal transducer and activator of transcription 3 (Homo sapiens) (UniProt P40763)
Description: LTEA_HepaRG_STAT3: Life Technologies and Expression Analysis (LTEA) Assay for Signal transducer and activator of transcription (STAT3) using HepaRG (AID 2283529). The conditions noted are these: mRNA level, 48 h; actives raise or lower the signal. An outline of the steps:
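Read-out is STAT3 mRNA level by qRT-PCR, normalized to three housekeeping genes, in human HepaRG liver cells treated for 48 h. Concentrations ran from 100 uM downward in half-log steps; curves were fitted for gain or loss relative to 0.5% DMSO.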
As for `COCCOCCO`, the result was inactive.

As to `Nc1cc2c3c(c1)C(c1ccccc1)=N[C@@H](NC(=O)c1cccnc1)C(=O)N3CC2`, the molecule was called inactive.

Consider `CCNc1nc(Cl)nc(NC(C)(C)C)n1`, for which the molecule was classed as inactive.

As for `CC(Cl)(Cl)C(=O)O`, the result was inactive.

As for `Cc1cccc(N)c1`, the call was inactive.

As for `CC(Cc1ccc(OCC(=O)O)cc1)NCC(O)c1csc(C(F)(F)F)n1` (stereo not drawn), the molecule was classed as inactive.

`CSC(C)(C)C=NO`: the outcome was inactive.

Consider `Cc1ccc(N)cc1N`, for which the outcome was inactive.

Turning to `CCOS(=O)(=O)OCC`, the outcome was inactive.

Regarding `CCCCN(CCCC)SN(C)C(=O)Oc1cccc2c1OC(C)(C)C2`, the molecule was classed as inactive.

On to `CCOC(=O)c1ccccc1C(=O)OCC`, for which the outcome was inactive.

In the case of `CCCCc1ccccc1`, the call was inactive.

On to `c1nc[nH]n1`, for which the call was inactive.

In the case of `O=P(Oc1ccccc1)(Oc1ccccc1)Oc1ccccc1`, the call was inactive.

Regarding `ClC(Cl)c1ccccc1`, the molecule was classed as inactive.

With `Cc1ccc([N+](=O)[O-])cc1C`, the molecule was classed as inactive.

For the molecule `O=[N+]([O-])c1ccccc1`, the outcome was inactive.

Take `CN(C)C(=O)Cl`: the molecule was classed as inactive.

Take `O=P1(N(CCCl)CCCl)NCCCO1` (stereo not drawn): the result was inactive.

Regarding `[N-]=[N+]=[N-]`, the molecule was called inactive.

On to `Nc1ccc(Cl)cc1`, for which the result was inactive.

On to `CCC(C)(C)c1ccc(O)cc1`, for which the call was inactive.

Turning to `c1cc2c3c(cccc3c1)CC2`, the result was inactive.

As to `O=C(O)C1C(C(=O)O)C2(Cl)C(Cl)=C(Cl)C1(Cl)C2(Cl)Cl` (stereo not drawn), the call was inactive.

Turning to `CCOP(=S)(OCC)SCSCC`, the molecule was called inactive.

Take `c1ccc2c(c1)Nc1ccccc1S2`: the molecule was classed as inactive.

Turning to `O=[N+]([O-])c1ccc(Cl)c(Cl)c1`, the molecule was classed as inactive.

As for `CCCCCCCc1ccc(O)cc1`, the molecule was classed as inactive.

On to `CCCCN(CCCC)N=O`, for which the outcome was inactive.

As for `CCCN(CCC)c1c([N+](=O)[O-])cc(C(C)C)cc1[N+](=O)[O-]`, the molecule was called inactive.

Read-out in a further test: solute carrier (SLCO1B1), SLCO1B1 (gene 10599)
Description: LTEA_HepaRG_SLCO1B1: Life Technologies and Expression Analysis (LTEA) Assay for solute carrier (SLCO1B1) using HepaRG (AID 2283530). The note with it: mRNA level, 48 h; actives raise or lower the signal. An outline of the steps: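 SLCO1B1 transcript levels were quantified by TaqMan qRT-PCR using three housekeeping genes for normalization. This followed 48 h chemical exposure (100 uM top, half-log, 8 points, 0.5% DMSO) of HepaRG liver cells, with gain or loss fitted relative to DMSO.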
Regarding `COCCOCCO`, the result was inactive.

With `Nc1cc2c3c(c1)C(c1ccccc1)=N[C@@H](NC(=O)c1cccnc1)C(=O)N3CC2`, the molecule was called inactive.

For the molecule `CCNc1nc(Cl)nc(NC(C)(C)C)n1`, the molecule was classed as inactive.

Take `CC(Cl)(Cl)C(=O)O`: the result was inactive.

`Cc1cccc(N)c1`: the result was inactive.

On to `CC(Cc1ccc(OCC(=O)O)cc1)NCC(O)c1csc(C(F)(F)F)n1` (stereo not drawn), for which the result was inactive.

Regarding `CSC(C)(C)C=NO`, the result was inactive.

For the molecule `Cc1ccc(N)cc1N`, the molecule was classed as inactive.

On to `CCOS(=O)(=O)OCC`, for which the result was inactive.

Take `CCCCN(CCCC)SN(C)C(=O)Oc1cccc2c1OC(C)(C)C2`: the molecule was classed as inactive.

Take `CCOC(=O)c1ccccc1C(=O)OCC`: the call was inactive.

Regarding `CCCCc1ccccc1`, the outcome was inactive.

In the case of `c1nc[nH]n1`, the result was inactive.

Turning to `O=P(Oc1ccccc1)(Oc1ccccc1)Oc1ccccc1`, the outcome was inactive.

As to `ClC(Cl)c1ccccc1`, the call was inactive.

Take `Cc1ccc([N+](=O)[O-])cc1C`: the call was inactive.

Regarding `O=[N+]([O-])c1ccccc1`, the outcome was inactive.

As to `CN(C)C(=O)Cl`, the result was inactive.

In the case of `O=P1(N(CCCl)CCCl)NCCCO1` (stereo not drawn), the molecule was called inactive.

On to `[N-]=[N+]=[N-]`, for which the molecule was called inactive.

For `Nc1ccc(Cl)cc1`, the result was inactive.

Turning to `CCC(C)(C)c1ccc(O)cc1`, the outcome was inactive.

For the molecule `c1cc2c3c(cccc3c1)CC2`, the call was inactive.

As to `O=C(O)C1C(C(=O)O)C2(Cl)C(Cl)=C(Cl)C1(Cl)C2(Cl)Cl` (stereo not drawn), the outcome was inactive.

`CCOP(=S)(OCC)SCSCC`: the outcome was inactive.

`c1ccc2c(c1)Nc1ccccc1S2`: the call was inactive.

Regarding `O=[N+]([O-])c1ccc(Cl)c(Cl)c1`, the molecule was called inactive.

For the molecule `CCCCCCCc1ccc(O)cc1`, the outcome was inactive.

Turning to `CCCCN(CCCC)N=O`, the molecule was classed as inactive.

With `CCCN(CCC)c1c([N+](=O)[O-])cc(C(C)C)cc1[N+](=O)[O-]`, the molecule was called inactive.

Read-out in the next test: sulfotransferase 2A1 (SULT2A1), SULT2A1 (gene 6822)
Kind of test: LTEA_HepaRG_SULT2A1: Life Technologies and Expression Analysis (LTEA) Assay for sulfotransferase 2A1 (SULT2A1) using HepaRG (AID 2283531). The conditions noted are these: mRNA level, 48 h; actives raise or lower the signal. The essentials:
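Expression change of SULT2A1, by qRT-PCR with three housekeeping-gene normalization, was scored bidirectionally versus DMSO. Cells: differentiated HepaRG, dosed in duplicate for 48 h across 8 points, highest 100 µM, half-log dilution, 0.5% DMSO.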
In the case of `CC(Cl)(Cl)C(=O)O`, the molecule was classed as inactive.

Regarding `Cc1ccc(N)cc1N`, the molecule was called inactive.

As to `CCC(C)(C)c1ccc(O)cc1`, the result was inactive.

Read-out in another test: Transforming Growth Factor (TGFA), TGFA (gene 7039)
Kind of test: LTEA_HepaRG_TGFA: Life Technologies and Expression Analysis (LTEA) Assay for Transforming Growth Factor (TGFA) using HepaRG (AID 2283532). The conditions noted are these: mRNA level, 48 h; actives raise or lower the signal. The essentials: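 HepaRG (human liver line), 48 h exposure, 8 conc. half-log down from 100 uM, 0.5% DMSO vehicle, duplicates; serum-free induction medium. TGFA mRNA by TaqMan qRT-PCR, ACTB/GAPDH/POLR2A normalization; gain/loss fit vs DMSO.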
`COCCOCCO`: the molecule was classed as inactive.

On to `Nc1cc2c3c(c1)C(c1ccccc1)=N[C@@H](NC(=O)c1cccnc1)C(=O)N3CC2`, for which the call was inactive.

As for `CCNc1nc(Cl)nc(NC(C)(C)C)n1`, the result was inactive.

As to `CC(Cl)(Cl)C(=O)O`, the outcome was inactive.

Consider `Cc1cccc(N)c1`, for which the molecule was classed as inactive.

As for `CC(Cc1ccc(OCC(=O)O)cc1)NCC(O)c1csc(C(F)(F)F)n1` (stereo not drawn), the outcome was inactive.

`CSC(C)(C)C=NO`: the molecule was called inactive.

For the molecule `Cc1ccc(N)cc1N`, the result was inactive.

In the case of `CCOS(=O)(=O)OCC`, the call was inactive.

Regarding `CCCCN(CCCC)SN(C)C(=O)Oc1cccc2c1OC(C)(C)C2`, the call was inactive.

Regarding `CCOC(=O)c1ccccc1C(=O)OCC`, the molecule was called inactive.

As for `CCCCc1ccccc1`, the outcome was inactive.

As to `c1nc[nH]n1`, the AC50 was 0.0948 µM (active).

On to `O=P(Oc1ccccc1)(Oc1ccccc1)Oc1ccccc1`, for which the molecule was called inactive.

Take `ClC(Cl)c1ccccc1`: the molecule was called inactive.

In the case of `Cc1ccc([N+](=O)[O-])cc1C`, the call was inactive.

As for `O=[N+]([O-])c1ccccc1`, the call was inactive.

`CN(C)C(=O)Cl`: the outcome was inactive.

Regarding `O=P1(N(CCCl)CCCl)NCCCO1` (stereo not drawn), the result was inactive.

In the case of `[N-]=[N+]=[N-]`, the AC50 was 94.4 µM (active).

Turning to `Nc1ccc(Cl)cc1`, the result was inactive.

Consider `CCC(C)(C)c1ccc(O)cc1`, for which the outcome was inactive.

In the case of `c1cc2c3c(cccc3c1)CC2`, the outcome was inactive.

As for `O=C(O)C1C(C(=O)O)C2(Cl)C(Cl)=C(Cl)C1(Cl)C2(Cl)Cl` (stereo not drawn), the molecule was classed as inactive.

Turning to `CCOP(=S)(OCC)SCSCC`, the result was inactive.

As for `c1ccc2c(c1)Nc1ccccc1S2`, the molecule was classed as inactive.

Consider `O=[N+]([O-])c1ccc(Cl)c(Cl)c1`, for which the call was inactive.

Regarding `CCCCCCCc1ccc(O)cc1`, the result was inactive.

As for `CCCCN(CCCC)N=O`, the call was inactive.

Turning to `CCCN(CCC)c1c([N+](=O)[O-])cc(C(C)C)cc1[N+](=O)[O-]`, the molecule was called inactive.
